Consider 8 compounds from PubChem BioAssay (NCI).

The structures appear in SMILES notation. The panel holds about 83,000 compounds, 20% with a hit somewhere; the sample as a whole holds those more often.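 For each line, cells grew in 96-well plates with the test compound present at a single concentration for 48 hours.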 Values without a mark were called inactive. Activity calls are given as the source filed them. How the source made its calls: active means growth percent below 10; inactive means the rest.

Common to all, as to test: NCI-60 one-dose screen, 48 h (100 = growth as untreated, 0 = no growth, -100 = all killed)
Experiment [1] deals with HCT-15 colon. Particulars: 10 µM unless noted.
Experiment [2] concerns HT29 colon. Particulars: 10 µM unless noted.
For experiment [3], the system named is SNB-75 CNS. Particulars: 10 µM unless noted.
For experiment [4], the system named is SNB-19 CNS. To be noted: 10 µM unless noted.
The subject of experiment [5] is U251 CNS. To be noted: 10 µM unless noted.
Experiment [6] relates to PC-3 prostate. Particulars: 10 µM unless noted.
Experiment [7] concerns SK-MEL-5 melanoma. To be noted: 10 µM unless noted.
For experiment [8], the system named is UACC-62 melanoma. Particulars: 10 µM unless noted.
The test system of experiment [9] is LOX IMVI melanoma. To be noted: 10 µM unless noted.
The subject of experiment [10] is SK-MEL-28 melanoma. To be noted: 10 µM unless noted.
Experiment [11] has as its system SK-MEL-2 melanoma. To be noted: 10 µM unless noted.
Experiment [12] has as its system EKVX NSCLC. To be noted: 10 µM unless noted.
In experiment [13] the test system is SN12C renal. Particulars: 10 µM unless noted.
Experiment [14] concerns UO-31 renal. Particulars: 10 µM unless noted.
The test system of experiment [15] is ACHN renal. Particulars: 10 µM unless noted.
Experiment [16] has as its system CAKI-1 renal. Particulars: 10 µM unless noted.
For experiment [17], the system named is A498 renal. Particulars: 10 µM.
Experiment [18] concerns HL-60(TB) leukemia. To be noted: 10 µM unless noted.
Experiment [19] concerns CCRF-CEM leukemia. Particulars: 10 µM unless noted.
The test system of experiment [20] is TK-10 renal. Particulars: 10 µM unless noted.

As to `CC[C@@H]1[C@@H](C)O[C@@](O)([C@@H](C)[C@H](O)[C@H](C)[C@H]2OC(=O)/C=C/C=C/[C@H](C)[C@@H]([C@@H](C)[C@@H](O)[C@H](C)[C@@]3(O)C[C@@H](O[C@H]4C[C@@H](O)[C@H](O)C(C)O4)[C@H](CC)[C@@H](C)O3)OC(=O)/C=C/C=C/[C@@H]2C)C[C@H]1O[C@@H]1C[C@@H](O)[C@H](O)C(C)O1` (stereo partly drawn), the growth in experiment [1] is -84.4% (active); in [2] it was -84% (active); in experiment [3] it was -97.6% (active); in experiment [4], -81.6% (active); in experiment [5], -92.8% (active); in experiment [6], -88.4% (active). Further, the growth was -96.2% (active) in experiment [7]; -73.3% (active) in experiment [8]; -94% (active) in experiment [9]; -92.1% (active) in experiment [10]; -92% (active) in experiment [11]; -88.6% (active) in [12]. Further, the growth in experiment [13] was -75.1% (active); in experiment [14] it was -97% (active); in experiment [15] it was -96.8% (active); in experiment [16] it was -98.4% (active); in experiment [17], -97.5% (active); in [18], -73.3% (active). In [19], the growth is -61.5% (active).

As to `CC(=O)Nc1ccc(NC(=O)c2ccc([As](O)O)cc2)cc1`, the growth in experiment [1] was 85%; in experiment [2], 112%; in experiment [3], 89.4%; in experiment [4], 92.9%; in experiment [5] it was 56.5%; in experiment [6] it was 100%. In addition, the growth in [7] is 98.1%; in experiment [8], 78.3%; in [9] it was 76.4%; in experiment [10] it was 118%; in experiment [11], 96%; in [12], 110%. In addition, the growth was 93.9% in experiment [13]; 69.4% in experiment [14]; 136% in [20]; 107% in experiment [16]; 133% in experiment [17]; 44.5% in experiment [18]. Besides, the growth in experiment [19] was 47.7%.

As to `c1cnc2[nH]cc(-c3csc(-c4cn(CCCCN5CCOCC5)c5ccccc45)n3)c2c1`, the growth in experiment [1] is 5.17% (active); in [2] it was -44.6% (active); in [3], 35.4%; in [4], 57.5%; in [5], 20%; in experiment [6] it was 25.9%. Besides, the growth in experiment [7] was 51.2%; in [8], 68.9%; in experiment [9], 20.8%; in experiment [10], -71.1% (active); in experiment [11], 87.8%; in [12] it was 64%. In addition, the growth in [13] was 67%; in [14], 25.4%; in experiment [15] it was 32.4%; in experiment [16], 44.3%; in [17], 56.8%; in experiment [18], -58.2% (active). For the same compound, in experiment [19], the growth is 10.1%.

Consider `CCCCN1CCCC[C@@H]1C(=O)N[C@H](C(=O)N(C)[C@H](CCc1nc(C(=O)N[C@@H](Cc2ccccc2)C[C@H](C)C(=O)OC)cs1)C(C)C)[C@@H](C)CC`, for which the growth in experiment [1] is 41.4%; in [2], 35.2%; in experiment [3], 70.3%; in experiment [4], 62.5%; in [5], 58.3%; in [6] it was 40.8%. The growth in experiment [7] is 34.8%; in experiment [8], 47%; in experiment [9] it was 78.2%; in experiment [10], 81.1%; in experiment [11] it was 24.8%; in experiment [12], 61.2%. In addition, the growth in [13] is 77.6%; in [14], 48%; in experiment [20], 69.2%; in [15] it was 52.2%; in experiment [17], 32.9%; in [18], 27.5%. Further, the growth in [19] was 61.6%.

In the case of `COC(=O)[C@@H](C)C[C@H](Cc1ccc(F)cc1)NC(=O)c1csc([C@@H](C[C@H](C(C)C)N(C)C(=O)[C@@H](NC(=O)[C@H]2CCCCN2C)C2CC2)OC(C)=O)n1`, the growth in experiment [1] is 12.4%; in experiment [2], 0.34% (active); in experiment [3], 54.3%; in experiment [4], 36.5%; in experiment [5], 5.77% (active); in [6], 28.7%. The growth in [7] was -20.7% (active); in [8], 43.3%; in experiment [9], 23.9%; in [10] it was 59%; in [11], 24.4%; in experiment [12] it was 43.2%. The growth in experiment [13] was 31.6%; in experiment [14], 55.8%; in [20], 72.4%; in [15] it was 34%; in experiment [17] it was 9.1% (active); in experiment [19] it was 12.6%.

Take `N#CCCNc1ccccc1`: the growth in experiment [1] was 111%; in experiment [2], 108%; in experiment [3], 88.6%; in [4], 116%; in [5], 103%; in experiment [6], 96.9%. In addition, the growth in experiment [7] is 107%; in experiment [8] it was 117%; in experiment [9] it was 106%; in [10], 99.8%; in experiment [11], 112%; in [12], 98%. Also, the growth is 111% in experiment [13]; 93.6% in [14]; 115% in experiment [20]; 101% in experiment [15]; -10.8% (active) in experiment [18].

For the compound `CN(CCCCN(C)CCOS(C)(=O)=O)CCOS(C)(=O)=O`, the growth was 89.4% in experiment [1]; 86.9% in experiment [2]; 88.5% in experiment [3]; 94.7% in [4]; 71.8% in experiment [5]; 85.3% in [6]. Further, the growth in experiment [7] is 84.4%; in experiment [8] it was 56.1%; in experiment [9], 58%; in experiment [10] it was 95.1%; in [11] it was 102%; in experiment [12], 112%. Moreover, the growth in experiment [13] was 71.9%; in [14], 71.5%; in experiment [20], 98.7%; in experiment [16], 2.42% (active); in [17] it was 85.3%; in experiment [18] it was 61.4%. Besides, the growth in experiment [19] is 50.3%.

For `CCOC(=O)CCN(C)C1=Nc2ccc(Cl)cc2C(c2ccccc2)=[N+]([O-])C1`, the growth in experiment [1] is 105%; in [2], 82%; in experiment [3], 99.5%; in experiment [4], 99.3%; in [5], 100%; in experiment [6], 91%. In addition, the growth in experiment [7] was 100%; in [8] it was 93.4%; in experiment [9], 99.8%; in experiment [10], 121%; in experiment [11], 93.5%; in [12], 102%. Also, the growth in experiment [13] was 98.5%; in experiment [14], 78.6%; in experiment [20] it was 91.4%; in experiment [15], 110%; in [17], 71.8%; in [19], 99.6%.
